From PubChem BioAssay
CHX counter = counter-screen for Shiga toxin inhibitors: cycloheximide protein synthesis inhibition. cell reporter, cycloheximide protein synthesis inhibition counterscreen. max response, %. 300,000 compounds, 12% hits. AID 2314; in the data active = max response mostly above about 13%, no sharp cut-off; inactive = mostly below about 14%; also: read at 38.3 µM for the half of the compounds with a filed dose
HCV inhibitor = blocks hepatitis C virus; Huh7.5.1 HCVcc-Cre infection, luciferase reporter, 44 h; Potency, µM (titrated, usually from 41.8 µM), hits mostly inhibitors; 340,000 compounds, 3.4% hits; AID 651820
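1,000 cells/well; 4 h culture; + compound; + HCVcc-Cre (~0.5 moi); 44 h; luciferase substrate, RT 15 min; read 15 sec.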
Pf growth 96h = P. falciparum growth inhibition at 96 hour, primary screen for plastid delayed-death inhibitors | Potency, µM (titrated, usually from 28.7 µM), actives largely listed as inhibitors | 320,000 compounds, 6.9% hits | P. falciparum luciferase reporter growth, 96 h
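P. falciparum expressing integrated firefly luciferase grown in erythrocytes (2% hematocrit, 0.05% parasitemia final) with compounds for 96 hours at 37 C, 5% CO2. Growth inhibition read as loss of luminescence after adding luciferase detection reagent.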
Shiga inhibitor = Shiga toxin inhibition | 290,000 compounds, 9.2% hits | inhibition, % at 38.7 µM | AID 2315 | Vero cells, Shiga toxin protein synthesis inhibition reporter; in the data active = inhibition mostly above about 28%, no sharp cut-off; inactive = mostly below about 43%
Pf growth 48h = P. falciparum growth inhibition at 48 hours (one generation); P. falciparum luciferase growth in erythrocytes, 48 h; Potency, µM (top dose mostly 28.7 µM), usual class: inhibitors; 310,000 compounds, 5.9% hits; AID 504832
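Firefly luciferase activity from engineered P. falciparum reports growth; inhibitors lower the luminescent signal. Cultures contained 2% hematocrit erythrocytes at 0.1% final parasitemia.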
AMA1-RON2 inh = disrupts binding of P. falciparum AMA1 to RON2. Potency, µM (top dose mostly 58.2 µM), hits mostly inhibitors. AlphaScreen AMA1-biotinylated RON2 peptide binding. 360,000 compounds, 0.2% hits; also: nearly all actives have a fitted effect of over 45% in size
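AMA1 (3D7) with his tag at 25 nM final met compounds first, then biotinylated RON2 peptide at 25 nM; detection used donor plus acceptor beads, 10 µg/mL apiece, read by AlphaScreen after 30 min at room temperature.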
Large screens that a line does not name were inactive. Compounds with a hit are over-represented: about 21% of the library has one in this group of screens. Unless noted, calls follow the shape of the dose curve; as a rule, active = well fitted curve in the direction sought with a large enough effect; inconclusive = small, poorly fitted or top-dose-only effect, or another doubt; inactive = no such curve, though single readings can be large; an effect the other way counts as inactive or inconclusive.

O=C1OCCN/C1=C\C(=O)c1ccc(Cl)cc1	none
CN1CC=C2C(C#N)=C(N)C(C#N)(C#N)C(CCc3ccccc3)C2C1 (centres undefined)	Pf growth 96h 7.38µM
COc1ccc(Cl)cc1NC(=O)NCC1CCN(Cc2cc(C)ccc2C)CC1	HCV inhibitor inconclusive, Pf growth 96h inconclusive
O=c1cc(CSc2ccccc2)[nH]c2ccccc12	HCV inhibitor inconclusive, Pf growth 48h 10.4µM
Cc1cccc(C(=O)NC(C)C(=O)NC(c2nc3ccccc3[nH]2)C(C)C)c1 (centres undefined)	none (no result: CHX counter, Shiga inhibitor)
S=C(NCC1CCCO1)Nc1cccc(Cl)c1 (centres undefined)	none
CCN1C(=O)/C(=C2/C=Cc3ccccc3N2CC)SC1=S	CHX counter 14, Pf growth 96h inconclusive, AMA1-RON2 inh 10µM
Cc1csc(NC(=O)c2ccc(S(=O)(=O)N(C)c3ccccc3)cc2)n1	CHX counter 33.6, HCV inhibitor inconclusive, Pf growth 96h inconclusive, Shiga inhibitor 41.6, Pf growth 48h inconclusive
CCOc1ccc(N=C2NC(=O)C(CC(=O)Nc3ccccc3)S2)cc1 (centres undefined)	Pf growth 48h 8.28µM
CCN(CC)c1ccc(C(NC(=O)C(C)C)c2ccc3cccnc3c2O)cc1 (centres undefined)	none (no result: CHX counter, HCV inhibitor, Pf growth 96h, Shiga inhibitor, Pf growth 48h)
CCC(=O)c1ccc(NC(C)=O)cc1O	Pf growth 48h inconclusive
Cc1ccc(CCC(=O)Nc2ccccc2C(=O)O)o1	CHX counter 26, Shiga inhibitor 59
CC(C)(C)c1ccc(C(=O)N2CCN(CCNC(=O)C(=O)NCc3ccc(Cl)cc3)CC2)cc1	HCV inhibitor 11µM
CN(C)S(=O)(=O)Oc1ccsc1C(=O)Nc1ccccc1Cl	HCV inhibitor inconclusive, Pf growth 48h inconclusive
CCN(CC)c1cccc(OCC(=O)N(C)CCC#N)c1	Pf growth 48h 10µM
CN(C)c1ccc(Cl)cc1N	none
CCc1ccc(NS(=O)(=O)c2cccs2)cc1	none (no result: Pf growth 96h)
CN(C(=O)CN1C(=O)/C(=C/c2ccc(F)cc2)SC1=S)C1CCS(=O)(=O)C1 (centres undefined)	none
Cc1ccc(C(=O)Nc2ccc(C(=O)NCC3CCCO3)cc2)cc1 (centres undefined)	Pf growth 96h inconclusive
O=c1[nH]c(C2CCN(S(=O)(=O)c3ccc4c(c3)OCCO4)CC2)nc2c1nnn2Cc1ccccc1F	Pf growth 96h 13µM, Pf growth 48h inconclusive
CC1(C)CN(Cc2ccccc2)C(=O)[C@H]1CC(=O)Nc1ccc(Br)cc1	none (no result: CHX counter, HCV inhibitor, Pf growth 96h, Shiga inhibitor, Pf growth 48h)
CN(Cc1c(F)cccc1Cl)C(=O)c1cnc2ccccc2n1	CHX counter 12, Pf growth 48h inconclusive
Cc1ccc(CN2CC(C(=O)N(CC(C)C)c3c(N)n(Cc4ccccc4)c(=O)[nH]c3=O)CC2=O)cc1 (centres undefined)	none (no result: CHX counter, Pf growth 96h, Shiga inhibitor, Pf growth 48h)
N#C/C(=N\Nc1ccc(Cl)cc1)C(N)=S	CHX counter 23, HCV inhibitor inconclusive, Pf growth 96h inconclusive, Shiga inhibitor 46
CN(C)c1ccc(C=C(C#N)C(=O)c2ccccc2)cc1Br	none (no result: CHX counter, HCV inhibitor, Pf growth 96h, Shiga inhibitor, Pf growth 48h)
Cc1ccc(Cn2ncn(-c3ccccc3)c2=O)cc1	CHX counter 19
O=C(Nc1ccc2[nH]c3c(c2c1)CCCC3)c1ccco1	CHX counter 14, HCV inhibitor 13µM, Pf growth 96h inconclusive, Shiga inhibitor 42, Pf growth 48h 3.7µM
CCOC(=O)NS(=O)(=O)c1ccc(CCNC(=O)c2cc(C)on2)cc1	none
COC(CNS(=O)(=O)c1ccc(Cl)cc1)c1ccccc1 (centres undefined)	Pf growth 96h 13µM
CCCc1cc(-c2ccc3c(c2)COc2c4ccccc4nn2-3)on1	HCV inhibitor inconclusive (no result: CHX counter, Shiga inhibitor)
CC(C)(C)c1ccc(C(=O)NCc2nnc(SCC(=O)NC3CCCCC3)o2)cc1	none
Cc1cccc(NC(=O)CSc2nc3ccccc3c3nc(CCc4c(C)n[nH]c4C)nn23)c1	HCV inhibitor 25.1µM, Pf growth 48h 7.38µM
COc1cccc(CN(C)CCCn2cnc3c(SC)ncnc32)c1	none (no result: CHX counter, HCV inhibitor, Pf growth 96h, Shiga inhibitor, Pf growth 48h)
COc1cccc(-c2cnc3c(NC(C)=O)cc(-c4ccc(C(=O)NC5CC5)cc4)cn23)c1	none (no result: CHX counter, HCV inhibitor, Pf growth 96h, Shiga inhibitor, Pf growth 48h)
